Screening data as filed in PubChem.
FMDV inh: antivirals against foot and mouth disease virus; FMDV antiviral cell-based qHTS; Potency, µM (highest dose often 57.9 µM), for inactives: at the top dose activity change, negative = inhibition, usual class: inhibitors; hit rate 1.2% among 410,000; AID 1159524; calls by dose curve; tested in HEK293T cells; further: read-out not given here; potency means the concentration at half of the fitted maximal effect; nearly all actives have a fitted effect of over 45% in size
LASV entry inh: Lassa virus entry inhibition | Lassa virus pseudotype entry inhibition, cell reporter | Potency, µM (highest dose often 37.9 µM), inactives show at the highest dose activity change, negative = inhibition, actives largely listed as inhibitors | hit rate 1.2% among 300,000; calls by dose curve; tested in HEK293 cells; further: potency means the concentration at half of the fitted maximal effect; nearly all actives have a fitted effect of over 50% in size
MARV entry inh: inhibitors of Marburg virus binding or cell entry; Marburg virus pseudotyped entry inhibition, cell reporter; hit rate 1.8% among 300,000; Potency, µM (doses to about 37.8 µM), for the others: at the highest dose activity change, negative = inhibition, most hits filed as inhibitors; calls by dose curve; tested in HEK293 cells; further: potency means the concentration at half of the fitted maximal effect
HCV inh: HCV inhibition; Huh7.5.1 HCVcc-Cre infection, luciferase reporter, 44 h; Potency, µM (top dose mostly 41.8 µM), for the others: at the highest dose activity change, negative = inhibition, usual class: inhibitors; hit rate 3.4% among 340,000; AID 651820; active means well fitted inhibition curve with a large enough effect; inconclusive means small, poorly fitted or top-dose-only effect, or another doubt; inactive means no such curve, though single readings can be large or run the other way; further: potency means the concentration at half of the fitted maximal effect
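Infectious HCVcc-Cre (~0.5 moi) was added to cells just after compound, with cells seeded 4 h earlier at 1,000 per well. Luciferase activity after 44 h culture reported infection; substrate was incubated 15 min at room temperature before reading.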
HCMV antiviral: human cytomegalovirus inhibition; activity change, negative = inhibition, % at 57.5 µM; hit rate 4.5% among 410,000; HFF cells, HCMV-luciferase reporter, 72 h; hits give low values; in the data active means activity change below about -60%; inconclusive means no clear call, values can overlap the other calls; inactive means above about -39%
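Two compound doses tested in HFFs infected with HCMV-luciferase, MOI 1 PFU/cell, 72 h at 37C. Lysate luminescence read with OneGlo; data normalized against buffer-only and 10uM Salinomycin inhibitor controls.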
An asterisk follows results filed as active; ? = inconclusive; / = no result shown; ! = a repeat was not active; [ ] = remark or other dose. Only some compounds are listed: those with a hit (about 7.9% of all), similar ones and a draw of the others. On the % scale 0 is the no-effect control and ±100 the full control effect.

SMILES	FMDV inh	LASV entry inh	MARV entry inh	HCV inh	HCMV antiviral
CCOC(=O)C(NCc1ccc(OC)cc1)(NC(C)=O)C(F)(F)F (configuration not stated)	-19.7%	0.5%	?	13.2%	21.3
Cc1ccc(C(=O)NCCSc2c(C)[nH]c3ccccc23)cc1[N+](=O)[O-]	35.5µM*	?	9.0%	11.2µM*	11.5
COc1ccc(NC(=O)/C(=C\c2ccccc2)NC(=O)c2ccco2)cc1	18.3%	/	-1.6%[46.1 µM]	5.3%	-1.1
CC(CCN1CCc2nc(-c3ccccc3)c(-c3ccccc3)cc2C1)=NOC[C@@H](O)[C@H]1O[C@@H]2OC(C)(C)O[C@H]2[C@@H]1O	/	/	25.9%[14.2 µM]	/	/
Nc1nc(Nc2cccc(Cl)c2)nc(NCc2ccco2)c1[N+](=O)[O-]	?	?	5.62µM*	?	40.1
CCCN1C(=O)COc2ccc(-c3n[nH]c(=O)c4ccccc34)cc21	?	-1.7%[46.1 µM]	10µM*	-22.9%	-101.8*
CCOC(=O)c1ccc(COc2ccc(C(C)C)cc2)o1	5.4%	?	?	4.0%	25.4
Cc1ccc(NC(=O)CSc2nc(C)c(Cc3ccccc3)c(=O)[nH]2)cc1	-18.1%	5.4%	0.7%[46.1 µM]	6.6%	-63.8*!
CSc1ccc(/C=N/NC(=O)c2ccccc2Cl)cc1	65.3%	8.91µM*	?	?	60.2
O=c1c(-c2cccs2)nc2cnc(N3CCOCC3)nc2n1CCc1ccccc1	-7.7%	/	/	/	/
COc1cc(NC(=O)c2cccc(Cl)c2)c(OC)cc1NC(=O)CN1CCCCC1	-20.3%	-28.9%	?	35.5µM*	?
C[C@@H]1CN([C@@H](C)CO)C(=O)c2cc(Br)cnc2O[C@@H]1CN(C)Cc1cncnc1	-7.0%	/	/	/	13.8
COc1cc(CN2CCCC(C(=O)c3ccccc3SC)C2)cc(OC)c1 (configuration not stated)	-16.3%	/	/	11.2µM*	-15.8
C=CCn1c(=N)n(CC(=O)c2ccc(Cl)cc2)c2ccccc21	-10.3%	?	?	?	-19.3
COC(=O)Nc1nc2ccc(C(=O)c3ccccc3)cc2[nH]1	29.2%	/	/	/	/
CN(C)CCCNC(=O)C[C@H]1C[C@H](C(=O)N2CCOCC2)[C@@]2(CCC3CCCC3)c3[nH]c4cc(-c5ccco5)ccc4c3CCN2C1=O	-24.6%	/	/	7.94µM*	?
N#Cc1ccc(-c2csc(NNC(=O)c3ccccc3)n2)cc1	-12.6%	?	10µM*	-18.8%	-31.4
COc1cccc(NC(=O)Nc2cccn(Cc3ccccc3)c2=O)c1	-4.1%	-14.6%	?	?	-27.0
CCCC(=O)NC(=S)Nc1ccc(Cl)cn1	65.4%	?	?	-0.2%	-68.9*
O=C(NCC(O)CO)c1csc(Nc2cccc3ccccc23)n1 (configuration not stated)	-7.0%	?	?	-15.8%	30.0
COc1cccc(Cc2nc3ccccc3nc2SCC(=O)N2CCCCC2C)c1 (configuration not stated)	-3.6%	11.2µM*	/	/	-38.5
Cc1ccc(S(=O)(=O)CCc2nc3ccccc3[nH]2)cc1	4.8%	?	2.5%[46.1 µM]	-0.5%	-69.4*
COC(=O)c1ccc(COc2ccccc2/C=N/NS(=O)(=O)c2ccc(C)cc2)cc1	59.0%	-31.1%[14.3 µM]	?	/	-94.0*
O=C(CN1CCc2ccccc2C1)Nc1ccccc1N1CCCCCC1	?	-28.9%	18.3µM*	?	/
N#C/C(=C\c1ccc(Sc2nc3ccccc3[nH]2)o1)c1ccccc1	?	?	?	10µM*	-96.0*
SMILES	FMDV inh	LASV entry inh	MARV entry inh	HCV inh	HCMV antiviral
COc1cc(C(=O)Nc2ccc(S(=O)(=O)N3CCc4ccccc43)cc2)cc(OC)c1OC	2.0%	-19.3%	11.6µM*	14.1µM*	10.2
O=C(NCc1ccc(Cl)cc1)C1CCN(c2ncnc3c2nc2n3CCCCC2)CC1	-10.9%	16.1%[46.1 µM]	/	/	26.7
CCc1nn(CC(=O)NCc2ccccc2)c(=O)c2cccn12	-6.1%	11.2µM*	?	/	-1.4
COc1c(C)cc(C(=O)C2CCCN(C(=O)c3ccoc3)C2)cc1C (configuration not stated)	-0.5%	-3.6%[46.1 µM]	25.7%[46.1 µM]	9.4%	-81.3*
COc1ccccc1C(=O)NC(=O)COC(=O)c1ccc([N+](=O)[O-])cc1	-6.6%	-9.5%	3.8%	11.7%	-21.3
CC(C)=CCC/C(C)=C/CNC(=O)C[C@H]1C[C@H](C(=O)N(C(C)C)C(C)C)[C@@]2(C)c3[nH]c4cc(CCC(=O)N(C)C)ccc4c3CCN2C1=O	?	/	/	10µM*	-15.2
Cc1ccc2c(c1)C(=O)C(=O)N2Cc1ccc(OC(C)C)cc1	-8.7%	?	?	/	-76.3*
O=C(NCc1cccnc1)c1ccc([N+](=O)[O-])o1	-0.9%	/	/	?	-85.1*
COC(=O)c1cnc(NCc2ccc(F)cc2)c2ccccc12	-10.8%	-11.9%[46.1 µM]	/	/	-2.7
Cc1ccc(S(=O)(=O)Cn2nnnc2CN2CCOCC2)cc1	/	-15.3%	26.9%	7.3%	-24.7
NC(=S)N=Nc1c(O)n(Cc2ccccc2)c2ccccc12	-15.1%	-9.2%	-16.5%	?	?
CC(C)CNc1nc(N)c([N+](=O)[O-])c(N2CCCCCC2)n1	-22.3%	-27.9%[46.1 µM]	?	?	-99.0*
COc1ccc(OC)c([C@H](O)c2coc3ccc(O)c(CN4CCOCC4)c23)c1	/	/	15.8%	/	/
CN1C[C@@H]2[C@@H]3C(=O)N(C)C(=O)[C@@H]3[C@](C)(C1=O)N2C(=O)c1ccc(Cl)c(Cl)c1	-20.6%	/	/	15.1%	-9.9
Cc1ccc(/C=C/C(=O)N2CCC(Cc3ccccc3)CC2)cc1	-16.8%	-5.8%	-2.3%	4.1%	-9.4
Cc1sc(NC(=O)COc2ccccc2)c(C#N)c1C	11.5%	-22.1%[46.1 µM]	?	-22.4%	-1.0
c1csc(-c2csc3nc(CN4CCOCC4)nc(NCc4ccc5c(c4)OCO5)c23)c1	?	-13.3%	18.3µM*	?	-22.5
O=C(NCCc1ccccc1)C1CCN(c2ncnc3c2nc2n3CCCCC2)CC1	-0.2%	14.8%[46.1 µM]	/	/	41.4
COc1ccc(-c2noc(CN(C)C(=O)Nc3ccccc3)n2)cc1	-27.5%	/	/	?	?
COc1ccc(CCN2C(=O)CC(NC34CC5CC(CC(C5)C3)C4)C2=O)cc1OC (configuration not stated)	?	-13.8%	-15.0%[46.1 µM]	-14.7%	-27.7
CC(C)(C)C(=O)Nc1sc(-c2ccccc2)cc1C(=O)O	16.5%	?	?	6.8%	-64.4*
Cc1cccc(C)c1NC(=O)CN(C)C(=O)c1cccc(S(=O)(=O)N2CCN(c3ccc(F)cc3)CC2)c1	?	?	?	?	-87.1*
CCCOc1ccc(N2CC(C(=O)Nc3cccc(Cl)c3Cl)CC2=O)cc1 (configuration not stated)	-2.9%	-14.4%[46.1 µM]	/	/	-87.5*
C#CC1(O)CCC2C3CCC4=CC(=O)CCC4=C3C=CC21C (configuration not stated)	-10.1%	-9.2%[46.1 µM]	-0.2%	12.2%	7.4
Cc1csc2nc(COC(=O)c3ccc(Cl)c([N+](=O)[O-])c3)cc(=O)n12	-20.5%	-15.0%	3.2%[46.1 µM]	?	-13.7
CN1CCN(c2nc(-c3ccccc3)nc(-c3ccc(F)cc3)c2C#N)CC1	-12.3%	-13.1%[46.1 µM]	11.2µM*	?	-33.6
Cc1ccc(F)cc1NC(=S)NCCc1ccccc1	6.4%	13.0%	-15.7%	10µM*	-38.2
